According to PubChem BioAssay (Tox21):
Records with an inconclusive call do not appear. A number with no mark means an inactive call. Active and inactive are the calls of the source. Calls come from the whole dose curve; as a rule, active = well fitted curve in the direction sought with a large enough effect in the repeat runs; inconclusive = weak or mixed curves; inactive = no such curve, though single readings can be large; an effect the other way counts as inactive or inconclusive.

These molecules were tested against Cytochrome P450 1A2 (Homo sapiens) (UniProt P05177) (assay: Cytochrome P450 Family 1 Subfamily A Member 2 (CYP1A2) small molecule antagonists: luciferase reporter qHTS assay (AID 1671199)). Settings: P450-Glo CYP1A2 enzyme, luciferin luminescence, 1 h; series mostly up to 115 µM; activity change, negative = inhibition: at the top concentration.
Sequence of Cytochrome P450 1A2 (Homo sapiens) (P05177 whole entry, looked up): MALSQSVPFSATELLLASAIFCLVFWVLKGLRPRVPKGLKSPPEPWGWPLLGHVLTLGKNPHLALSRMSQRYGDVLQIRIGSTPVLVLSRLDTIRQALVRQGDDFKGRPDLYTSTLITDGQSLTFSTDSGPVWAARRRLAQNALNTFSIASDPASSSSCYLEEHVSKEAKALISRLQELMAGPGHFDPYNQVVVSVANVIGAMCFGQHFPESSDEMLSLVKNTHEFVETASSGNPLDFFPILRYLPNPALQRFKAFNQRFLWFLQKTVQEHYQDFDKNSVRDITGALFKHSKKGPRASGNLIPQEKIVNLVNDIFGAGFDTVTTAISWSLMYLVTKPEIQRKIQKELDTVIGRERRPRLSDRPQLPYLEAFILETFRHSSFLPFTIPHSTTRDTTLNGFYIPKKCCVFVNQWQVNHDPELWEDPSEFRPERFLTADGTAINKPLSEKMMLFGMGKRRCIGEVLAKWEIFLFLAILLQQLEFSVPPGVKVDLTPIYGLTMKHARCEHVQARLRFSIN
In short: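 Inhibition of CYP1A2 conversion of proluciferin to luciferin, detected by luminescence. Reaction run 1 h at room temperature with NADPH regeneration after brief compound preincubation.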
% is set by controls: 0 for no effect and ±100 for the full control effect; potency is the fitted concentration of half-maximal effect.
Note: nearly all actives have a fitted effect of over 50% in size.

Row | SMILES | Potency | activity change, negative = inhibition
1 | Clc1nc(C(Cl)(Cl)Cl)c(Cl)c(Cl)c1Cl | 2.52 µM (active) | –
2 | c1ccc2cc3c4ccccc4c4ccccc4c3cc2c1 | 0.225 µM (active) | –
3 | O=C(Nc1ccccc1)c1cc(Cl)ccc1O | 12.6 µM (active) | –
4 | CC(Cc1ccc(O)c(O)c1)C(C)Cc1ccc(O)c(O)c1 (centres undefined) | – | -29.5%
5 | NCc1cccc(C2CCN(C(=O)c3ccc(C#Cc4ccccc4F)o3)CC2)c1 | 71 µM (active) | –
6 | CCCCCCCCCCCCCCCCCCNC(=O)OC1CCN(C(=O)OC[C@H](COC(=O)N(Cc2cccc[n+]2CC)C(=O)c2ccccc2OC)OC)CC1 | – | -16.8% [at 53 µM]
7 | c1ccc(-c2ccc(C(c3ccccc3)n3ccnc3)cc2)cc1 (centres undefined) | 5.49 µM (active) | –
8 | CC(C)(c1ccc(Oc2ccc(N)cc2)cc1)c1ccc(Oc2ccc(N)cc2)cc1 | – | -18%
9 | O[Si](c1ccccc1)(c1ccccc1)c1ccccc1 | – | -20.1%

These molecules were tested against Voltage-gated inwardly rectifying potassium channel KCNH2 (Homo sapiens) (UniProt Q12809) (assay: Human Ether-a-go-go-Related Gene (hERG) channel small molecule antagonists: fluorescence cell-based qHTS assay (AID 1671200;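 for activity change, negative = inhibition: hERG-expressing U2OS cells given a thallium stimulus after FluxOR II dye loading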)). Settings: hERG-U2OS cells, FluxOR thallium flux fluorescence; series mostly up to 76.8 µM; activity change, negative = inhibition: at the top concentration.
Sequence of Voltage-gated inwardly rectifying potassium channel KCNH2 (Homo sapiens) (Q12809 whole entry, looked up): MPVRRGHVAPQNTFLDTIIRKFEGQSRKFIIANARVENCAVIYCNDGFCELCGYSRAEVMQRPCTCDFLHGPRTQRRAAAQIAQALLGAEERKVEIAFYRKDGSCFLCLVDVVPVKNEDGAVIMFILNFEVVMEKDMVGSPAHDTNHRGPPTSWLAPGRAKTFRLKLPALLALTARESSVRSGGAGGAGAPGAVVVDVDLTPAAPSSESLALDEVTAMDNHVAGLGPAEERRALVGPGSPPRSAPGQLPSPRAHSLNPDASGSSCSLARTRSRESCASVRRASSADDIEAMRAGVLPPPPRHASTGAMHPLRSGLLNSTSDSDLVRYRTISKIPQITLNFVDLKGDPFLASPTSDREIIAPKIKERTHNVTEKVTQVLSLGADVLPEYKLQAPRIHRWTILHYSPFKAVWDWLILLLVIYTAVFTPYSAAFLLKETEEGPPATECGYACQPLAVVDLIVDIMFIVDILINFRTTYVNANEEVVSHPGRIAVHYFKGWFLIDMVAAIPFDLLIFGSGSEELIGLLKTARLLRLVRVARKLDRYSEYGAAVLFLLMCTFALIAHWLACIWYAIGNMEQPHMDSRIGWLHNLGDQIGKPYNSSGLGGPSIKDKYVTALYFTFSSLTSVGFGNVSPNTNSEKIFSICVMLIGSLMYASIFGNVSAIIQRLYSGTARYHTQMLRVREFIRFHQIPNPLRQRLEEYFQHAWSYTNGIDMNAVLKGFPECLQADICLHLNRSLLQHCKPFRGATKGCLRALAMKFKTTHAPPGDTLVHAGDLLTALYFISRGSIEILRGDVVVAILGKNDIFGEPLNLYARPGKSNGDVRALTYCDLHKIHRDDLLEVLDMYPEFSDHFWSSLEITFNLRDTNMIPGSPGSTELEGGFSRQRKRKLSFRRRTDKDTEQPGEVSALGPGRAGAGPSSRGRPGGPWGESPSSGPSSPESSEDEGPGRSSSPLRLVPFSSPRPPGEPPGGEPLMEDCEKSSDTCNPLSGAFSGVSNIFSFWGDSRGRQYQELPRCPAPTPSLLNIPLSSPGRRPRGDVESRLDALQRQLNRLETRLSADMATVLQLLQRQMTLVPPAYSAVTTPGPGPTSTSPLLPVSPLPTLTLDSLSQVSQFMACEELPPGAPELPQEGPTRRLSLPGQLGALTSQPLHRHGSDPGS
In short: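 Read-out: thallium influx as a surrogate for potassium, tracked as fluorescence (480 nm ex/540 nm em) every second for 2 min after Stimulus Buffer addition in dye-loaded hERG-U2OS cells.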

Row | SMILES | Potency | activity change, negative = inhibition
10 | Clc1nc(C(Cl)(Cl)Cl)c(Cl)c(Cl)c1Cl | 49 µM (active) | –
11 | CCOc1ccc([N+](=O)[O-])cc1 | – | -26.8%
12 | c1ccc2cc3c4ccccc4c4ccccc4c3cc2c1 | – | -7.65%
13 | C=C1C(CCl)(CCl)C2(Cl)C(Cl)C(Cl)C1(Cl)C2(Cl)Cl (centres undefined) | 43.1 µM (active) | –
14 | O=C(Nc1ccccc1)c1cc(Cl)ccc1O | – | -22.7%
15 | NCc1cccc(C2CCN(C(=O)c3ccc(C#Cc4ccccc4F)o3)CC2)c1 | 11 µM (active) | –
16 | c1ccc(-c2ccc(C(c3ccccc3)n3ccnc3)cc2)cc1 (centres undefined) | 7.56 µM (active) | –
17 | CC(C)(c1ccc(Oc2ccc(N)cc2)cc1)c1ccc(Oc2ccc(N)cc2)cc1 | – | -9.21%
18 | O=S(=O)(c1ccc(OCc2ccccc2)cc1)c1ccccc1O | – | -3.56%
19 | COc1cc([C@@H]2c3cc4c(cc3[C@@H](O[C@@H]3O[C@@H]5CO[C@@H](C)O[C@H]5[C@H](O)[C@H]3O)[C@H]3COC(=O)[C@H]23)OCO4)cc(OC)c1O | – | -1.68%
